According to PubChem BioAssay (NCATS):
Results filed as inconclusive are left out. A call without a number means that no potency is given here. Active and inactive are the calls of the source. Calls follow the shape of the dose curve; as a rule, active = well fitted inhibition curve with a large enough effect; inconclusive = small, poorly fitted or top-dose-only effect; inactive = flat fitted curve, though single readings scatter.

biological target: Ubiquitin carboxyl-terminal hydrolase 1 (Homo sapiens) (UniProt O94782); assay: Inhibitors of USP1/UAF1: Pilot qHTS (AID 504865); conditions: purified USP1/UAF1, Ub-rhodamine cleavage fluorescence; series mostly up to 114 µM; also: nearly all actives have a fitted effect of over 35% in size
Sequence (O94782 whole entry, looked up): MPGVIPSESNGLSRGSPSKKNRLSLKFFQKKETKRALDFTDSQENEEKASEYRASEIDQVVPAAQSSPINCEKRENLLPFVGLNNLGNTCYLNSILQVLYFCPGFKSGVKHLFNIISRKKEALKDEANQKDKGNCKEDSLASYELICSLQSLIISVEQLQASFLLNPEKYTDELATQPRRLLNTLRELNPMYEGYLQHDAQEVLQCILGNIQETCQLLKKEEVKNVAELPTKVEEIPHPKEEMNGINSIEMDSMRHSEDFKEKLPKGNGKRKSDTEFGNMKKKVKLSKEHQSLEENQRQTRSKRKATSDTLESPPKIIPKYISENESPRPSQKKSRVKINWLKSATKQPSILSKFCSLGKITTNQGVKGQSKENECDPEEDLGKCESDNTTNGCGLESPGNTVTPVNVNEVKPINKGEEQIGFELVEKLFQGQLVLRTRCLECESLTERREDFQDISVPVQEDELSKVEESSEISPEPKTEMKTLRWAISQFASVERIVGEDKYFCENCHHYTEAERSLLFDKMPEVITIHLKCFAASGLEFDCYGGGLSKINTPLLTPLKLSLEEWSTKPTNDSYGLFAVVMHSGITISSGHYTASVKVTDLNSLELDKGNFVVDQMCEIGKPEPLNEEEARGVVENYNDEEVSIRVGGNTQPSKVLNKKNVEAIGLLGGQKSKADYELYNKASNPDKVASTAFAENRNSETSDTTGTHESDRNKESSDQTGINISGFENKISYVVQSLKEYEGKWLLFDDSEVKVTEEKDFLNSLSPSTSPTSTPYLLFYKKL
Description: Deubiquitinating enzymes (DUBs) are a class of enzymes that can cleave isopeptide bond formed between the C-terminal carboxylate of ubiquitin and a lysine side-chain amino group on the target protein. Among them, ubiquitin specific proteases (USPs) constitute the largest DUB family. Human USPs are emerging as promising targets for pharmacological intervention because of their connection to a number of human diseases, including prostate, colon and breast cancer (1, 2), pediatric acute lymphoblastic leukemia (3), and familial cylindromatosis (4). The advantage of inhibiting USPs lies in the potential specificity of therapeutic intervention that can lead to better efficacy and reduce nonspecific side effects.
In a collaboration between the University of Delaware and the NIH Chemical Genomics Center, a high-throughput screen assay was developed to screen for USP1/UAF1 inhibitors. This miniaturized assay has a fluorescent read-out and is used to screen the NIH Molecular Libraries Small Molecule Repository (MLSMR) in order to identify a small molecule that inhibits USP1.
NIH Chemical Genomics Center [NCGC]
NIH Molecular Libraries Probe Centers Network [MLPCN]
Assay Submitter (PI): Zhihao Zhuang, University of Delaware
1. Priolo, C., et al. (2006) The isopeptidase USP2a protects human prostate cancer from apoptosis. Cancer Res 66, 8625-8632
2. Popov, N., et al. (2007) The ubiquitin-specific protease USP28 is required for MYC stability. Nat Cell Biol 9, 765-774
3. De Pitta, C., et al. (2005) A leukemia-enriched cDNA microarray platform identifies new transcripts with relevance to the biology of pediatric acute lymphoblastic leukemia. Haematologica 90, 890-898
4. Kovalenko, A., et al. (2003) The tumour suppressor CYLD negatively regulates NF-kappaB signalling by deubiquitination. Nature 424, 801-805
3 microliters of reagents (buffer in columns 3 and 4 as negative control and 1nM USP1/UAF1 complex in columns 1, 2, and 5-48) are dispensed into Greiner black solid bottom 1536-well assay plates. Compounds are then transferred via Kalypsys pin tool equipped with 1536-pin array (10nl slotted pins, V&P Scientific, San Diego, CA). Following an incubation step of 15 min at room temperature, 1ul of Ub-Rho substrate (150nM final concentration) is added to initiate the reaction. The plates are immediately centrifuged at 1000 rpm for 15 seconds, and subsequently transferred to a ViewLux high-throughput CCD imager (PerkinElmer) wherein kinetic measurements of fluorescence are acquired using 480 nm excitation/540 nm emission filter set (6 reads every 60 seconds, see Table 1). All reagents are diluted in an assay buffer consisting of 50mM HEPES (pH 7.8), 0.5mM EDTA, 0.1 mg/ml BSA, 1mM TCEP, and 0.01% Tween-20.
Potency is read from the fitted curve at half-maximal effect.

| SMILES | Potency |
| --- | --- |
| Cc1csc(-c2nc3ccccc3n2C)n1 | inactive |
| C[C@@]12CCC(OC(=O)c3ccccc3)CC1CCc1ccccc12 (stereo not given in full) | inactive |
| C=CC1=C(C(=O)O)N2C(=O)[C@@H](NC(=O)C(N=O)c3csc(N)n3)[C@H]2SC1 (stereo not given in full) | inactive |
| O=c1cc(-c2ccc(O)cc2)oc2cccc(O)c12 | inactive |
| NC1C(O)OC(CO)[C@@H](O)[C@@H]1O[C@H]1O[C@@H](C(=O)O)C(O)C(O)C1O (stereo not given in full) | inactive |
| COc1cccc2oc(-c3ccccc3)cc(=O)c12 | inactive |
| CC(=O)OCC1=C(C(=O)O)N2C(=O)C(NC(=O)Cc3ccccc3)C2SC1 (stereo not given) | inactive |
| COc1ccc2c(=O)ccoc2c1 | inactive |
| COC(=O)c1c(C)cc(O)cc1O | inactive |
| COC(=O)CC1[C@@]2(C)C[C@@]34OC5(C)OC6(CC[C@@]7(C)C(c8ccoc8)OC(=O)C(C(C)=O)C7[C@]6(O5)C(O)[C@@]3(O)C2O)[C@]14C (stereo not given in full) | inactive |
| C[C@H](C(=O)O)c1cccc(C(=O)c2ccccc2)c1 | inactive |
| CNCC(O)c1cccc(O)c1 (stereo not given) | inactive |
| OC[C@H]1O[C@@H](n2cnc3c(NCc4ccccc4)ncnc32)[C@H](O)[C@@H]1O | inactive |
| CC(=O)OC(C)(C)C1Cc2cc3ccc(=O)oc3cc2O1 (stereo not given) | inactive |
| COc1cc2c(C=O)c3c4c(cc(OC)c(OC)c4c2cc1OC)CCN3C | 22.4 µM (active) |
| CCC(=O)O[C@H]1C(O[C@@H]2C(C)[C@H](O[C@H]3C[C@@](C)(OC)C(O)C(C)O3)C(C)C(=O)OC(CC)[C@@](C)(O)C(O)[C@H](C)C(=O)C(C)C[C@]2(C)O)OC(C)CC1N(C)C (stereo not given in full) | 20 µM (active) |
| COc1ccc2c(c1OC)C(Cc1ccccc1)N1CCc3cc4c(cc3C1=C2)OCO4 (stereo not given) | 39.8 µM (active) |
| COC(=O)CC1C(C)(C)C(=O)C2CC3C4=CC(=O)OC(c5ccoc5)[C@]4(C)CCC3[C@@]1(C)C2=O (stereo not given in full) | inactive |
| O=C1C=CC2=C3c4cc(O)c(O)cc4C[C@]3(O)COC2=C1 | inactive |
| COc1ccc(C2COc3c(ccc(O)c3OC)C2)c(OC)c1O (stereo not given) | inactive |

| SMILES | Potency |
| --- | --- |
| C=C1C([C@@]2(C)C(OC(C)=O)CC(=O)O[C@@](C)(COC(C)=O)C2CC(=O)OC)C(OC=O)C(OC(=O)C(O)C(C)CC)[C@]2(C)C(c3ccoc3)CC(=O)C12O (stereo not given in full) | inactive |
| NC(Cc1cnc[nH]1)C(=O)Nc1ccc2ccccc2c1 (stereo not given) | inactive |
| CC[C@H](/C=C/[C@@H](C)[C@H]1CC[C@H]2C3CC=C4C[C@@H](O)CC[C@]4(C)C3CC[C@]12C)C(C)C (stereo not given in full) | inactive |
| O=C1CC(c2ccccc2O)Oc2ccc(O)cc21 (stereo not given) | inactive |
| COc1cc2ccc(=O)oc2c(OC)c1OC | inactive |
| COc1cc(OC)c2c(c1)OC(c1ccccc1)CC2=O (stereo not given) | inactive |
| COc1cc(OC)c2c(=O)c(-c3ccccc3)c(C)oc2c1OC | inactive |
| NC(=O)c1ccc[n+]([C@@H]2OC(COP(=O)([O-])OP(=O)(O)OCC3OC(n4cnc5c(N)ncnc54)C(O)C3O)C(O)C2O)c1 (stereo not given in full) | inactive |
| O=C(OCC1OC(OC(=O)c2cc(O)c(O)c(OC(=O)c3cc(O)c(O)c(O)c3)c2)[C@@H](OC(=O)c2cc(O)c(O)c(OC(=O)c3cc(O)c(O)c(O)c3)c2)C(OC(=O)c2cc(O)c(O)c(OC(=O)c3cc(O)c(O)c(O)c3)c2)C1OC(=O)c1cc(O)c(O)c(OC(=O)c2cc(O)c(O)c(O)c2)c1)c1cc(O)c(O)c(OC(=O)c2cc(O)c(O)c(O)c2)c1 (stereo not given in full) | 3.98 µM (active) |
| CC1CC2C(C(O)C[C@]3(C)C2CC[C@]3(O)C(=O)CO)[C@]2(C)C=CC(=O)C=C12 (stereo not given in full) | inactive |
| NC(=O)CCC1NC(=O)C(Cc2ccccc2)NC(=O)C(Cc2ccc(O)cc2)NC(=O)CCSSCC(C(=O)N2CCCC2C(=O)NC(CCCN=C(N)N)C(=O)NCC(N)=O)NC(=O)C(CC(N)=O)NC1=O (stereo not given) | inactive |
| C=C1C(=O)OC2C[C@@]3(C)CCCC(C)C3=CC12 (stereo not given in full) | inactive |
| CC(=O)OC1CC(OC(C)=O)[C@]2(C)C(CC(OC(C)=O)[C@@]3(C)C4=CC(=O)OC(c5ccoc5)[C@]4(C)CCC32)C1(C)C (stereo not given in full) | inactive |
| CN(C)c1ccc(O)c2c1C[C@@H]1C[C@H]3C(N(C)C)C(=O)C(C(N)=O)=C(O)[C@@]3(O)C(=O)C1=C2O (stereo not given in full) | inactive |
| CC1/C=C/C=C/C=C/C=C/C=C/C=C/C=C/C(OC2OC(C)C(O)C(N)C2O)CC2O[C@@](O)(CC(O)CC(O)C(O)CCC(O)CC(O)CC(=O)OC(C)[C@H](C)C1O)CC(O)C2C(=O)O (stereo not given in full) | 56.2 µM (active) |
| Nc1ncnc2c1nc(Br)n2C1OC(CO)C(O)C1O (stereo not given) | inactive |
| NC(N)=Nc1nc(CSCC/C(N)=N\S(N)(=O)=O)cs1 | inactive |
| COc1ccc(-c2oc3ccccc3c(=O)c2O)cc1 | inactive |
| COC1=CC(=O)C=C(OC)C1=O | inactive |
| CCOc1ccc(/C=C/C(=O)c2cccs2)cc1 | inactive |
